Bioassay records (PubChem)
An excerpt weighted towards active compounds, which were near 4.6% of everything screened.
GBA activity: Glucocerebrosidase; purified enzyme, resorufin glucoside fluorescence (screen aimed at inhibitors), 20 min; Potency, µM; 48,000 compounds, 1.1% hits; in the data active = potency below about 15 µM; inconclusive = mostly about 16 µM to 33 µM;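 also: the screen sought inhibitors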
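Compounds titrated against 0.2 nM normal enzyme, 30 uM resorufin beta-D-glucopyranoside substrate, citrate/phosphate buffer with taurocholate and tween-20, pH 5.9. Reaction ran 20 min at room temperature; fluorescence (Ex 548/Em 600) gave AC50.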
PK Bst: Pyruvate Kinase. purified pyruvate kinase, luminescence ATP production; ribose 5-phosphate activator present at AC10. Potency, µM. 51,000 compounds, 1.2% hits; in the data active = potency below about 11 µM; inconclusive = mostly about 12 µM to 25 µM;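 the screen sought inhibitors and activators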;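 also: scaled between full activation by ribose 5 phosphate and full inhibition by luteolin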
15-hLO inh: qHTS Assay for Inhibitors of 15-hLO (15-human lipoxygenase); Polyunsaturated fatty acid lipoxygenase ALOX15 (Homo sapiens), P16050; purified 15hLO-1, xylenol orange hydroperoxide absorbance; Potency, µM (series often up to 57.1 µM), for the others: at the highest dose activity change, negative = inhibition, actives largely listed as inhibitors; 74,000 compounds, 1.4% hits; AID 887, 2007; also: % is scaled to controls: 0 for no effect and ±100 for the full control effect; nearly all actives have a fitted effect of over 55% in size
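Purified human 15hLO-1 (40 nM final) in 25 mM Hepes pH 7.5, 0.01% Triton X-100 was preincubated with compound 15 min at room temperature, then reacted 6 min with 50 uM arachidonic acid; hydroperoxide detected by Fe-XO, 573/405 nm absorbance ratio.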
Tau fil binding: qHTS Assay for Tau Filament Binding | Microtubule-associated protein tau (Homo sapiens), P10636 | recombinant tau filaments, thioflavin S fluorescence, 15 h; filaments grown with octadecylsulfate alongside compound | Potency, µM (top dose mostly 57.1 µM), inactives show at the top dose activity change, negative = inhibition | 71,000 compounds, 2% hits;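 also: % is scaled to controls: 0 for no effect and ±100 for the full control effect; actives lower thioflavin S fluorescence by blocking filaments or displacing dye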
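His-tagged recombinant human tau (exons 2, 3, 10; 1 uM final) fibrillized with 30 uM sodium octadecylsulfate, 15 h at 37 C, in pH 7.4 HEPES buffer with 10 uM thioflavine S and 5 mM DTT. Reduced ThS fluorescence (450/510 nm) marks activity.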
Hsp90 Hop PPI: qHTS Assay for Disrupters of an Hsp90 Co-Chaperone Interaction. Hsp90 C-terminal peptide / TPR2A (Hop) interaction, human. AlphaScreen TPR2A-His6 binding biotin-Hsp90 C-terminal peptide. Potency, µM (top dose mostly 57 µM), for inactives: at the highest dose activity change, negative = inhibition. 71,000 compounds, 0.44% hits. AID 595, 2007; active = well fitted curve in either direction with a large enough effect; inconclusive = small, poorly fitted or top-dose-only effect, or another doubt; also: % is scaled to controls: 0 for no effect and ±100 for the full control effect
USP2a inhib: qHTS Assay for Inhibitors of Ubiquitin-specific Protease USP2a. Ubiquitin carboxyl-terminal hydrolase 2 (Homo sapiens), O75604. USP2a enzymatic assay, qHTS inhibition. Potency, µM (highest dose often 38.3 µM), for the others: at the top dose activity change, negative = inhibition, hits mostly inhibitors. 60,000 compounds, 0.1% hits; also: nearly all actives have a fitted effect of over 60% in size
Target sequence (O75604 whole entry, looked up): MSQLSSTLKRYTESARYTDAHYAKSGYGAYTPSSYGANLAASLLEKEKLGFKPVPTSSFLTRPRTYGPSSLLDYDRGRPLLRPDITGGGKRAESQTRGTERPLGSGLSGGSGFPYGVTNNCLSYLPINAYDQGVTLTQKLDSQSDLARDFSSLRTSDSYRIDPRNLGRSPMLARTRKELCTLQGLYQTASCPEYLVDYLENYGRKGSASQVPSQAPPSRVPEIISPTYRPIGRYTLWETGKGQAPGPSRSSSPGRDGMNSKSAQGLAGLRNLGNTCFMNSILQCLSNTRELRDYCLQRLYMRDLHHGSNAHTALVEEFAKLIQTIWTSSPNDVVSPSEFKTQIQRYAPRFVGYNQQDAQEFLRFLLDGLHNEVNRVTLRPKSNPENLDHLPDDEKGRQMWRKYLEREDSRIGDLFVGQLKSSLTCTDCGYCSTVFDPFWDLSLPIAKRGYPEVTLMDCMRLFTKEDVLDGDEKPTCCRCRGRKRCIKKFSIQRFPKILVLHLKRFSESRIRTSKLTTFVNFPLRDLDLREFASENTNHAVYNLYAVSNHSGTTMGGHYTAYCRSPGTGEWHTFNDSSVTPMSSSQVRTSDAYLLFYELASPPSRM
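Inhibition is measured in a cell-free coupled assay with 20 nM USP2 core, 20 nM Ub-PLA2 and 20 uM NBD C6-HPC, 2.5 h incubation. Activity normalized to NEM control.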
Starred values were filed as active, the others as inactive; i = inactive; u = inconclusive; x = no result given; [ ] = another dose, or the depositor's remark. Unless noted, calls follow the shape of the dose curve; as a rule, active = well fitted curve in the direction sought with a large enough effect; inconclusive = small, poorly fitted or top-dose-only effect, or another doubt; inactive = no such curve, though single readings can be large; an effect the other way counts as inactive or inconclusive. Potency is read from the fitted curve at half-maximal effect.

SMILES	GBA activity	PK Bst	15-hLO inh	Tau fil binding	Hsp90 Hop PPI	USP2a inhib
CN(C)c1ccc(-c2nnn(CC(=O)N3c4ccccc4CCc4ccccc43)n2)cc1	>77	>57	4%	-4%	-6%	x
Cc1ccccc1-c1cc(-c2ccccc2O)n[nH]1	>15	i	16µM*	u	4%	u
Cc1cc(C)nc(N(C#N)CC(=O)c2ccccc2)n1	>77	x	11%	59%	-2%	u
CC(C)NC(=O)Nc1cccs1	x	x	-23%	x	x	x
CC(=O)Nc1cccc(NC(=O)CSc2nnc(Cc3cccn3C)n2-c2ccc(F)cc2)c1	>77	>57	-7%	23%	-5%	21%
CCN(CC)c1ccc(N)cc1	x	x	-19%	13µM*	u	x
CCCCC(=O)Nc1ccc(Cl)cn1	>77	>57	0%	3%	1%	-2%
Cc1ccc(NC(=O)c2ccccc2)s1	>77	8.3*	-17%	-13%	-4%	-4%
O=C1CCCC/C1=C\Nc1ccc(O)cc1	>77	>11	20µM*	-17%	-7%	-10%
Cc1ccc(S(=O)(=O)/C(C#N)=C/c2c(N3CCN(C)CC3)nc3c(C)cccn3c2=O)cc1	x	>26	x	x	x	x
COc1cc(OC)cc(C(=O)Nc2cccc(N3CCCC3)c2)c1	>77	>57	u	10µM*	-29%	28%
COc1ccccc1CNc1nc(-c2ccc(N(C)C)cc2)nc2ccccc12	x	x	20µM*	i	-14%	5%
COc1ccc(-c2cc(N3CCCC3)n3ncnc3n2)cc1	>77	9.2*	-25%	43%	-2%	10%
CN(Cc1ccccc1)Cc1nc2c([nH]1)c(=O)n(C)c(=O)n2C	>77	>57	17%	-3%	0%	x
Clc1cccc(-c2nc(-c3ccccn3)no2)c1	>77	3.3*	0%	30%	3%	4%
CCCc1[nH]n(-c2nc3ccccc3s2)c(=O)c1C=NCCN1CCOCC1	x	>26	x	x	x	x
CC[C@@H](C)[C@H](NS(=O)(=O)c1ccc(C)cc1)C(=O)N1CCC(C(=O)NCC(=O)O)CC1	>77	>57	1%	-1%	-2%	-7%
COc1ccc(-n2c(N)c(C(=O)NCC3CCCO3)c3nc4ccccc4nc32)c(OC)c1 (stereo unspecified)	>77	>57	u	25µM*	u	40%
COc1ccc([C@@H]2[C@H]3CN(C(C)=O)CC=C3C(C#N)=C(N)C2(C#N)C#N)c2ccccc12	x	>57	13µM*	15%	-13%	31%
O=C(Nc1ccc(-c2nc3cccnc3s2)cc1)c1ccco1	x	x	25µM*	64%	u	x
CCOc1ccc(-c2cc(C(=O)NCCCN3CCN(CC)CC3)c3ccccc3n2)cc1	>77	10*	-8%	10%	-3%	24%
COC(=O)c1ccc(-c2sc3nc(N4CCOCC4)c4c(c3c2N)CC(C)(C)OC4)o1	x	>26	x	x	x	x
CCN1CCc2c(sc(N)c2C#N)C1	>77	>57	u	190%	-14%	6%
CC(C(=O)NCc1ccccc1)N(CCN1CCOCC1)C(=O)c1snc(C(N)=O)c1N (stereo unspecified)	>77	>57	13%	-6%	-1%	x
CCCCCCCCCCCCC/C=C\[C@@H](O)[C@@H](N)CO	x	x	40%	32µM*	3%	24%
SMILES	GBA activity	PK Bst	15-hLO inh	Tau fil binding	Hsp90 Hop PPI	USP2a inhib
CS(=O)(=O)Nc1cccc(-c2nccc(-n3ccnc3)n2)c1	x	x	20µM*	-12%	-13%	-1%
COc1ccccc1C(=O)Nc1ccc2c(c1)nc1n2CCSC1	u	5.6*	12%	-19%	-3%	46%
CC(=O)N1C2(C=CC1(C)C(=O)NCc1ccc(C)o1)CCCCC2 (stereo unspecified)	x	x	1%	9%	-4%	x
Nc1ncc2c(n1)CC(c1ccco1)CC2=O (stereo unspecified)	>77	>57	5%	-20%	-5%	0%
CCn1c(=S)sc2c(=O)n(-c3ccccc3)c(SC)nc21	i	>57	-7%	43%	-10%	8%
c1ccc2c(c1)-c1cccc3c1c-2cc1ccccc13	x	x	5%	24%	5µM*	x
Cc1cc2nn(-c3ccccc3)nc2cc1NC(=O)c1cccs1	>77	2.3*	0%	71%	3%	71%
CCCCCCCC[N+](CCCCCCCC)(CCCCCCCC)CCCCCCCC	x	x	20µM*	400%	-2%	x
C=CCn1c(SCC(=O)Nc2cc(C)ccc2OC)nnc1-c1ccco1	>77	>57	1%	-5%	-2%	17%
CC(=O)NC12CC3CC(C1)CC(C(=O)OCC(=O)c1ccc4c(c1)OCCO4)(C3)C2	>77	4.3*	6%	-13%	-3%	34%
C/C(=N\O)c1ccc(N2C(=O)C3CC=C(Cl)CC3C2=O)cc1 (stereo unspecified)	x	x	2%[11.4 µM]	3.2µM*	-8%[11 µM]	7%[7.66 µM]
Cc1ccc(NCCNc2ccc(C)cc2)cc1	>77	>57	16%	3%	-3%	x
O=c1cc(-c2ccccc2)oc2cc(O)c(O)cc12	x	x	16µM*	x	x	-22%
CN1C(=O)CC(P(=O)(c2ccccc2)c2ccccc2)N(C)C1=O (stereo unspecified)	x	x	2%[11.4 µM]	4%[11.4 µM]	-3%[11 µM]	2%[7.66 µM]
Cc1ccc(-n2nnnc2SCC(N)=O)c(C)c1	>77	u	2%	3%	-5%	-3%
CC(C)(C)OC(=O)N[C@@H](Cc1ccccc1)c1nnc(SCC(=O)O)o1	>77	>57	11%	-5%	-1%	5%
CCCC(C(=O)NC1CCCCC1)N(CC1CCCO1)C(=O)CNS(=O)(=O)c1ccc(F)cc1 (stereo unspecified)	>77	>57	-5%	-20%	u	13%
CC1(C)CCC[C@@]2(C)[C@@H]1CC[C@]1(C)OC(=O)C[C@@H]21	x	x	x	-15%	u	x
Cc1cc(C(=O)CSc2nnc(-c3ccccc3)n2C)c(C)n1C	>77	>57	-15%	-7%	-6%	-9%
COC(=O)c1ccc(-c2nc3ccc(C)cc3o2)cc1	>77	3.3*	-2%	5%	1%	-6%
COc1cccc2c(=O)n(CC(=O)N3CCCc4ccccc43)ccc12	x	x	-6%	13µM*	-10%	x
